Source: PubChem BioAssay (several laboratories)
ADAM17 inh: ADAM17 inhibition, QFRET primary screen | inhibition, % at 6.95 µM | P78536 | 370,000 tested, 0.83% active | recombinant ADAM17, EDANS/DABCYL FRET peptide cleavage;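 active means inhibition above the mean of compounds lying between control limits plus 3 SD, set per campaign, cut at about 8.5% in these data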
Target sequence (P78536 215-824 limits assumed): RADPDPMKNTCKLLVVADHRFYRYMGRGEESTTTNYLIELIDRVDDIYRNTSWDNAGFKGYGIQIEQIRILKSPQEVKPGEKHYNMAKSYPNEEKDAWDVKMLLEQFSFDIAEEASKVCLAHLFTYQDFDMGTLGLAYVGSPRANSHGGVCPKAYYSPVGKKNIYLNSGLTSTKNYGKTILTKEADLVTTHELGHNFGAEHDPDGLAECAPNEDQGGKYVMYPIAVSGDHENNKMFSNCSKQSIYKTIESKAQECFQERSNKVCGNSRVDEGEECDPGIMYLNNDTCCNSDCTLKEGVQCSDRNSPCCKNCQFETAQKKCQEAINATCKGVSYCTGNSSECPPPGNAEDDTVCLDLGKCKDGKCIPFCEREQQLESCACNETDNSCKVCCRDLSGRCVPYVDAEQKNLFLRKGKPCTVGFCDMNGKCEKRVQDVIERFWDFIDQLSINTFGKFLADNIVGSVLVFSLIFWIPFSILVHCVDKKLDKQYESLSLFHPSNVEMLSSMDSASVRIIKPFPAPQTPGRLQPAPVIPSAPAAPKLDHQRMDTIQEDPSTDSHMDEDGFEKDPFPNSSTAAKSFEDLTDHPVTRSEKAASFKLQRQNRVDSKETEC
ADAM10 inh: inhibitors of human ADAM10. inhibition, % at 7 µM. 370,000 tested, 0.62% active. AID 720582. recombinant ADAM10, EDANS/DABCYL FRET peptide cleavage, 3 h. O14672;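 active means inhibition above a per-campaign cutoff equal to the mean of compounds falling between control-based bounds plus 3 SD, cut at about 20% in these data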
NPR1 activator: GC-A (human) enzyme activation. P16066. HEK293 GC-A cells, cGMP TR-FRET, EC30 ANP; 0% at EC30 ANP, 100% saturating ANP. activation, % at 10 µM. 370,000 tested, 0.14% active. AID 1671463; in the data active means activation above about 40%
FAS TE block: FAS thioesterase (human) inhibition; P49327; recombinant FAS-TE, OMFH fluorogenic substrate, fluorescence endpoint; inhibition, % at 15 µM; 360,000 tested, 0.67% active; AID 602261;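 active means compounds whose normalised, plate-corrected inhibition of enzyme fluorescence in the single-dose primary screen is 50% or more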
NPR2 activator: GC-B (human) receptor activation | P20594 | AID 1920062 | activation, % at 10 µM | HEK293-GC-B cells, CNP EC30, cGMP TR-FRET; 0% at EC30 CNP, 100% saturating CNP | 370,000 tested, 0.11% active;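 active means activation at 10 µM reaching about 35% in either raw or pattern-adjusted values, limit read from the data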
A number is an active result; – = inactive; · = no result shown. Hits are enriched below; roughly 2% of the tested compounds scored in any of these assays.

SMILES	ADAM17 inh	ADAM10 inh	NPR1 activator	FAS TE block	NPR2 activator
CCOc1ccc(S(N)(=O)=O)cc1-c1nc2c(C(C)(C)C)nn(C)c2c(=O)[nH]1	–	–	52	–	61
COc1ccc(-c2cc(C(F)(F)F)nc(S(C)(=O)=O)n2)cc1	–	–	46	–	–
C=CCN1[C@@H](CC(C)C)COc2cccc(N3CCCC3)c2S1(=O)=O	–	–	–	·	–
CCN(c1ccc(OCC(=O)OCC(=O)c2c(N)n(C)c(=O)n(C)c2=O)cc1)S(=O)(=O)c1ccccc1	–	–	–	–	–
C[C@@H]1COc2cc(Br)ccc2S(=O)(=O)N1Cc1cn(Cc2ccc(C(F)(F)F)cc2)nn1	–	–	–	·	–
Cc1c(Cl)c([N+](=O)[O-])nn1CC(=O)N1CCc2ccccc2C1	–	–	–	51	–
Nc1c(C(=O)NCc2ccccc2)sc2nc(N3CCOCC3)c3c(c12)CCCC3	–	–	43	–	36
CCn1c(-c2ccsc2)nc2c1c(=O)[nH]c(=O)n2Cc1ccccc1	–	–	–	–	42
O=C(O)c1cccc2cccc(-c3c4ccc(=O)c(O)c-4oc4c(O)c(O)ccc34)c12	–	–	–	–	47.5
Cc1cccc(NC(=O)NCCCN2CCN(c3ccc(F)cc3)CC2)c1	–	–	–	·	–
Cc1ccc(CNC(=O)C(=O)NCC2OCCN2S(=O)(=O)c2ccc(Br)cc2)cc1 (centres undefined)	–	–	–	–	–
CCOC(=O)C1=C(C)Nc2ncnn2C1/C=C/c1ccccc1 (centres undefined)	–	–	–	–	–
COc1ccc(-c2nc(-c3ccccc3)c(-c3cc([N+](=O)[O-])ccc3C)[nH]2)cc1OC	–	–	–	–	–
O=C1NC(Cc2ccc(O)cc2)c2nc3ccc(F)cc3c(=O)n2-c2cc3ccccc3cc21 (centres undefined)	–	–	–	–	65
Cc1ccc2c(c1)C1CN(C)CCC1N2S(=O)(=O)c1ccc(C#N)cc1 (centres undefined)	–	–	–	–	–
Cc1ccc2nc3n(c(=O)c2c1)-c1cc2ccccc2cc1C(=O)NC3Cc1ccc(O)cc1 (centres undefined)	–	–	–	–	–
COc1ccc(NC(=O)c2cc(-c3cc(F)ccc3OC(C)C)n[nH]2)c(C)c1	–	–	55.6	–	61.0
CN1OC[C@@H]2CN(Cc3ccc4c(c3)OCO4)[C@H](c3ccc(-n4ccnc4)cc3)C[C@@H]21	–	–	–	·	–
Cc1ccc2nc(CN(C)C(=O)[C@H](CCc3ccccc3)NC(=O)[C@H]3O[C@@H](n4cnc5c(N)ncnc54)[C@H](O)[C@@H]3O)[nH]c2c1	–	–	–	·	–
Cn1nnnc1SCC(=O)Nc1nc(-c2ccc(F)c(F)c2)cs1	–	–	42.0	–	–
CCOC(=O)CC[C@H]1CC[C@]2(CCCN(C(=O)C(C)(C)C)C2)O1	–	–	–	·	–
O=C(Cn1ncc2c3ccccc3n(Cc3ccccc3F)c2c1=O)NCC1CCCO1 (centres undefined)	–	–	–	–	36
O=C(NCCc1ccccc1F)c1ccc(Sc2ccccc2Cl)c([N+](=O)[O-])c1	–	–	–	·	–
O=C1NC(Cc2ccc(O)cc2)c2nc3cc(Cl)ccc3c(=O)n2-c2cc3ccccc3cc21 (centres undefined)	–	–	–	–	–
COc1cc(C(=O)NC2CCN(C)CC2)ccc1Nc1ncc2c(n1)N(Cc1ccccc1)CCC(=O)N2C	–	–	–	–	38
SMILES	ADAM17 inh	ADAM10 inh	NPR1 activator	FAS TE block	NPR2 activator
Cc1cccc(Nc2nc(N)c([N+](=O)[O-])c(N3CC(C)OC(C)C3)n2)c1 (centres undefined)	–	–	–	–	–
Cn1cccc1C(=O)N1CCN(S(=O)(=O)c2cccc3ccccc23)CC1	–	–	–	·	–
CCOC(=O)C(=O)Nc1cc([N+](=O)[O-])ccc1C	–	–	–	–	–
O=C1c2cccc([N+](=O)[O-])c2C(=O)N1C1CCCCC1	–	–	–	–	–
O=C(Cn1nnc(-c2ccccc2)n1)OC1CCOC1=O (centres undefined)	–	–	53.8	–	–
CC[C@@]12C(=O)N(c3cccc(F)c3)C(=O)N1[C@H](c1cccc(C)c1)[C@@H]1C(=O)N(Cc3ccccc3)C(=O)[C@@H]12	–	–	–	–	–
Cc1ccc(Cn2cc(C(=O)c3ccc(F)cc3)c(=O)c3cc4c(cc32)OCCO4)cc1	–	–	–	–	38
C=CCN1C(=O)/C(=C/c2ccc(O)c(OC)c2)S/C1=N/c1nccs1	–	21.7	–	–	–
CCOC(=O)[C@H]1[C@H]2COc3ccc(C)cc3[C@@H]2N2C(=O)c3ccc(Cl)cc3NC(=O)[C@@]12C	–	–	–	–	–
CN(C)C(=O)CCc1ccc2c3c([nH]c2c1)[C@]1(CCC2CCCC2)[C@@H](C(=O)N2CCOCC2)C[C@H](CC(=O)NCCc2ccccn2)C(=O)N1CC3	–	–	–	–	–
CCOc1ccc(S(=O)(=O)Nc2ccc(C(=O)N/N=C(\C)c3ccc(-n4ccnc4)cc3)cc2)cc1	9.0	–	–	–	–
O=C(N/C(=C/c1ccc(Cl)cc1)C(=O)N1CCOCC1)c1ccccc1	–	–	–	–	–
COc1ccc2[nH]c3c(c2c1)CCN1C(=O)C(CC(=O)NCCc2ccccn2)C[C@H](C(=O)N2CCCCC2)[C@@]31CCc1ccccc1 (some centres undefined)	–	–	–	–	–
N#Cc1ccccc1NC(=O)C1SC(=Nc2ccccc2)C(C(=O)Nc2ccc(Cl)cc2)=C1N (centres undefined)	16	37	–	–	–
COc1ccc(S[C@]2(C(=O)N3CCN(c4ncccn4)CC3)CC(=O)N(C(=O)CCc3ccccc3)[C@@H]2c2ccc(OC)cc2)cc1	–	–	–	·	–
Fc1ccccc1CNc1nc(-c2cccnc2)nc2ccccc12	–	–	–	–	35.8
Cc1ccc(-c2nc3cnccn3c2Nc2ccc3c(c2)OCO3)cc1	–	–	51	–	50
COc1ccc(-c2cc(=O)c3cccc(CC(=O)O)c3o2)cc1	–	–	–	·	–
Cc1ccc(S(=O)(=O)Nc2ccccc2O)cc1	–	–	–	·	–
CS(=O)(=O)c1nc(-c2ccc(F)cc2)cc(C(F)(F)F)n1	–	–	72	–	–
O=C(CN1CCCN(S(=O)(=O)c2ccc(Br)s2)CC1)Nc1ccc(Cl)cc1	–	20	–	–	–
COc1ccc(-c2[nH]ncc2N=Nc2cc(C)cc(C)c2)cc1	–	–	–	–	55.1
NC(=O)c1ncn([C@@H]2O[C@H](C(=O)N[C@H](Cc3c[nH]c4ccccc34)C(=O)N3CCN(C(=O)N4CCCCC4)CC3)[C@@H](O)[C@H]2O)n1	–	–	–	·	–
Cc1cc(-c2nc3ccccc3c(=O)o2)ccc1[N+](=O)[O-]	–	–	–	–	–
Cc1cccc([C@@H]2[C@@H]3C(=O)N(Cc4ccccc4)C(=O)[C@@H]3[C@]3(CC(C)C)C(=O)N(c4cccc(Br)c4)C(=O)N23)c1	·	·	·	88	·
COc1ccc(-c2c(C(=O)c3ccccc3)[nH]c(N)c2C(=O)c2c[nH]c3ccccc23)cc1OC	–	–	–	·	–
Cc1ccc(NC(=O)c2cc(S(=O)(=O)N(C)C)ccc2N2CCCC2)cc1S(=O)(=O)N(C)C	–	–	–	–	38
